Test results from PubChem BioAssay (NCATS).
Inconclusive results are not listed. Activity calls are given as the source filed them. The call rests on the fitted dose curve; in most records, active means well fitted inhibition curve with a large enough effect; inconclusive means small, poorly fitted or top-dose-only effect; inactive means flat fitted curve, though single readings scatter.

Tests used:
Test in all cases: qHTS profiling for inhibitors of Plasmodium falciparum proliferation (AID 504749); further: nearly all actives have a fitted effect of over 60% in size
Details in all cases: P. falciparum in erythrocytes, SYBR Green DNA, 72 h; series mostly up to 28.7 µM
CP335 = tested on: CP335
Procedure, shortened: (§1)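 Infected RBCs, 0.3% parasitemia/2.5% Hct final; cpd 72 h, 37 C, 5% CO2; lysis buffer with saponin/triton/SYBR Green I, o/n RT dark; FI 485/535; norm. to artemisinin (0.29 uM) and DMSO.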

DFO2036 = tested on: DFO2036
Procedure, shortened: as §1

ECU = tested on: ECU
Procedure, shortened: as §1

GB4 = tested on: GB4
Procedure, shortened: as §1

HB3 = tested on: HB3
Procedure, shortened: as §1

ICS = tested on: ICS
Procedure, shortened: as §1

N140 = tested on: N140
Procedure, shortened: as §1

P93_24 = tested on: P93_24
Procedure, shortened: as §1

P94_40 = tested on: P94_40
Procedure, shortened: as §1

PC49 = tested on: PC49
Procedure, shortened: as §1

CP329 = tested on: CP329
Procedure, shortened: as §1

DIV30 = tested on: DIV30
Procedure, shortened: as §1

Dd2 = tested on: Dd2
Procedure, shortened: as §1

JCK = tested on: JCK
Procedure, shortened: as §1

DIV14 = tested on: DIV14
Procedure, shortened: as §1

DIV17 = tested on: DIV17
Procedure, shortened: as §1

PC26 = tested on: PC26
Procedure, shortened: as §1

PAD = tested on: PAD
Procedure, shortened: as §1

PC15 = tested on: PC15
Procedure, shortened: as §1

Measured: Potency
Potency means the concentration at half of the fitted maximal effect.

COC1CC(=C(c2cccs2)c2cccs2)C[N+](C)(C)C1 (stereo not given)
inactive: PC49
active: CP335 6.01 µM | DFO2036 5.62 µM | ECU 8.91 µM | GB4 7.57 µM | HB3 8.91 µM | ICS 3.98 µM | N140 7.94 µM | P93_24 5.01 µM | P94_40 2.24 µM

C=CCN1C[C@H](C)N([C@H](c2ccc(C(=O)N(CC)CC)cc2)c2cccc(OC)c2)C[C@H]1C
active: Dd2 11.2 µM | ICS 12.6 µM
inactive: CP329 | DIV30 | JCK

COc1ccc2c(c1OC)C(=O)O[C@H]2[C@@H]1c2cc3c(cc2CCN1C)OCO3
inactive: CP329 | CP335 | DIV14 | DIV17 | DIV30 | GB4 | PC26

O=C(N/N=C/c1ccc([N+](=O)[O-])o1)c1cc([N+](=O)[O-])cc([N+](=O)[O-])c1O
active: DFO2036 3.98 µM | HB3 1.58 µM | N140 0.708 µM | P93_24 0.1 µM | P94_40 0.0794 µM | PAD 7.1 nM
inactive: DIV14 | PC15
